# From PubChem
# This is a sample that favours compounds with a hit; in the whole collection about 19% have one here.
# Shiga toxin inh: A qHTS for Small Molecule Inhibitors of Shiga Toxin; 290,000 compounds, 9.2% hits; AID 2315, 2010; Vero cells, Shiga toxin protein synthesis inhibition reporter; inhibition, % at 38.7 µM; in the data active = inhibition mostly above about 28%, no sharp cut-off; inactive = mostly below about 43%; also: 0% is about no effect
# Pf growth 48h: Primary qHTS for delayed death inhibitors of the malarial parasite plastid, 48 hour incubation | P. falciparum luciferase growth in erythrocytes, 48 h | Potency, µM (titrated, usually from 28.7 µM), without a hit: at the highest dose activity change, negative = inhibition, most hits filed as inhibitors | 310,000 compounds, 5.9% hits; also: potency is read from the fitted curve at half-maximal effect; % is scaled to controls: 0 for no effect and ±100 for the full control effect
#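 First compound was added to culture medium, then infected red cells at 0.1% parasitemia and 2% hematocrit (final). After incubation at 37 C under 5% CO2, luciferase detection reagent was dispensed and light output recorded.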
# SARS PLP yeast: qHTS of Yeast-based Assay for SARS-CoV PLP; S. cerevisiae expressing SARS-CoV PLpro, growth rescue; Potency, µM (titrated, usually from 32.9 µM), for the others: top-dose activity, positive = growth rescue, actives largely listed as activators; 330,000 compounds, 0.19% hits; AID 485353, 2010; calls by dose curve; also: potency is read from the fitted curve at half-maximal effect; 0% is about no effect; nearly all actives have a fitted effect of over 55% in size
# Cycloheximide cs: Cycloheximide Counterscreen for Small Molecule Inhibitors of Shiga Toxin | AID 2314, 2010 | cell reporter, cycloheximide protein synthesis inhibition counterscreen | max response, % | 300,000 compounds, 12% hits; in the data active = max response mostly above about 13%, no sharp cut-off; inactive = mostly below about 14%; also: read at 38.3 µM for the half of the compounds with a filed dose; 0% is about no effect
# AMA1-RON2 inh: qHTS for Inhibitors of AMA1-RON; Towards Development of Antimalarial Drug Lead: Primary Screen; AID 720542, 2013; Potency, µM (series often up to 58.2 µM), for inactives: top-dose activity change, negative = inhibition, most hits filed as inhibitors; 360,000 compounds, 0.2% hits; Plasmodium falciparum AMA1 (3D7) - RON2 peptide interaction; AlphaScreen AMA1-biotinylated RON2 peptide binding;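 also: potency is read from the fitted curve at half-maximal effect; 0% = vehicle wells and -100% = peptide control; nearly all actives have a fitted effect of over 45% in size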
#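 AMA1 (3D7) with his tag at 25 nM final met compounds first, then biotinylated RON2 peptide at 25 nM; detection used donor plus acceptor beads, 10 µg/mL apiece, read by AlphaScreen after 30 min at room temperature.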
# Pf growth 96h: Primary qHTS for delayed death inhibitors of the malarial parasite plastid, 96 hour incubation. P. falciparum luciferase reporter growth, 96 h. Potency, µM (doses to about 28.7 µM), for inactives: at the highest dose activity change, negative = inhibition, hits mostly inhibitors. 320,000 compounds, 6.9% hits. AID 504834, 2011; also: potency is read from the fitted curve at half-maximal effect; % is scaled to controls: 0 for no effect and ±100 for the full control effect
#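 Compounds incubated with erythrocytes infected by luciferase-expressing P. falciparum (2% hematocrit, 0.05% parasitemia final) for 96 hours, 37 C in 5% CO2. Growth inhibition scored as decreased luciferase luminescence.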
# Starred values were filed as active, the others as inactive; ? = inconclusive; nt = no result given; ! = not confirmed by another sample; [ ] = remark or other dose. Unless noted, calls follow the shape of the dose curve; as a rule, active = well fitted curve in the direction sought with a large enough effect; inconclusive = small, poorly fitted or top-dose-only effect, or another doubt; inactive = no such curve, though single readings can be large; an effect the other way counts as inactive or inconclusive.
SMILES,Shiga toxin inh,Pf growth 48h,SARS PLP yeast,Cycloheximide cs,AMA1-RON2 inh,Pf growth 96h
CCOC(=O)[C@]12CCCC=C1N(CCC1=CCCCC1)C(=O)[C@H](CC(=O)NCc1ccc(C)o1)C2,nt,nt,nt,nt,-9%,nt
Cc1cc(Br)ccc1NCc1ccccn1,67*,36%,-7%,31*,?,94%
CC(C)CNC(=O)c1oc2ccccc2c1COc1ccccc1,-12,12µM*,-30%,-5,-3%,10µM*
O=C(Cc1ccsc1-c1ccccc1)NO,18,13µM*,2%,-4,-2%,15%
Cc1ccc(NC(=O)C(C)C(=O)Nc2ccc(C)cc2)cc1,-21,2%,-1%,-4,-9%,?
NC(N)=N/N=C/c1c(Cl)cccc1Cl,-4,13µM*,0%,1,0%,3.7µM*!
O=C(c1cccc(C(F)(F)F)c1)C1CCCN(C(=O)CN2CCOC2=O)C1 (stereo unspecified),17,1%,-2%,11,10%,-1%
Cc1cccc(Cn2nc(C(C)(C)C)cc2C(=O)Nc2ccc(F)cc2)c1,36,10µM*,-7%,18*,12%,9.3µM*
CC1=Nc2cc(C(=O)NCCCOC(C)C)ccc2Sc2ccccc21,15,?,1%,14,-9%,?
Cc1ccc(-n2nc(C)c3c(-c4cccs4)c(C#N)c(N)nc32)cc1,4,?,5%,22,4%,?
O=C(Nc1nnc(-c2ccco2)o1)c1ccc(S(=O)(=O)N2CCCCC2)cc1,nt,nt,nt,nt,147%,nt
Cc1cc(C)n2c(Nc3ccc4c(c3)OCCO4)c(CC(C)C)nc2n1,nt,nt,nt,nt,-17%,nt
COc1cc2c3cc1OCc1c(O)c(OC)cc4c1C(Cc1ccc(cc1)Oc1cc(ccc1O)CC3N(C)CC2)N(C)CC4 (stereo unspecified),-2,nt,nt,-1,nt,nt
CCCCNC(=S)N/N=C/C1=CCC2CC1C2(C)C (stereo unspecified),10,9.3µM*,-26%,8,14%,12µM*
Cc1ccc2ccccc2c1NC(=O)CNCc1ccccc1,nt,nt,nt,nt,-13%,nt
O=C(CCCSc1nc2ccccc2s1)NCc1ccco1,81,nt,-5%,16*,5%,?
O=C(COC(=O)CSc1ccc([N+](=O)[O-])cc1)NCc1cccs1,nt,7%,nt,nt,-1%,20%
CCN1C(=O)[C@@H]2[C@@H](c3ccc(-c4ccc(C(C)=O)cc4)c(OC)c3)N3CCCC[C@@]3(C(=O)OC)[C@@H]2C1=O,nt,2.9µM*,-7%,nt,-3%,9.3µM*
Cc1ccc(NC(=O)/C=C\C(=O)NCC(=O)O)cc1,-18,7%,-6%,-4,103%,26%
CCn1cc(Br)c(C(=O)Nc2ccc(Cl)cc2Cl)n1,55,nt,-5%,25*,7%,48%
CSc1ccc(Cl)c(C(=O)Nc2ccc(OCC(N)=O)cc2)c1,-19,-1%,0%,-3,16%,54%
O=C(COc1ccccc1[N+](=O)[O-])N/N=C/c1cccs1,12,50%,-6%,10,0%[11.6 µM],58%
Cc1cccc2cc(/C=N/NC(=O)[C@H]3C[C@@H]3c3ccccc3)c(Cl)nc12,-4,0%,0%,-1,4%,7%
CCOC(=O)c1[nH]c(C)c(C(=O)NC2CCCCCC2)c1C,24,10%,10%,-3,10%,9.3µM*
COc1ccc(C2=CCCCCC2)cc1OC,nt,nt,nt,nt,13%,nt
SMILES,Shiga toxin inh,Pf growth 48h,SARS PLP yeast,Cycloheximide cs,AMA1-RON2 inh,Pf growth 96h
Cc1c(NC(=O)CSc2ccc(Cl)cc2)cccc1-c1nc2cc(Cl)ccc2o1,-6,22%,8%,-3,1%,-14%
Cc1cc(-c2onc(C)c2C(=O)O)no1,-12,8%,0%,0,-4%,16%
Cc1ccc(-c2cc(-c3c(C)nn(C)c(=O)c3N)[nH]n2)cc1,30,?,-1%,26*,-27%,?
CCOC(=O)N1CCN(S(=O)(=O)c2ccc3c(c2)oc(=O)n3C)CC1,-13,18%,-3%,-2,-6%,-6%
N#Cc1cc2c([nH]c1=S)CCCC2,50*,3%,6%,33*,37%,4%
O=[N+]([O-])c1cccc(COc2ncnc3cc([N+](=O)[O-])ccc23)c1,-3,?,1%,-3,-11%,?
CC1CCCCN1S(=O)(=O)c1ccc(C(=O)Nc2nnc(C3CC3)o2)cc1 (stereo unspecified),-10,?,-2%,-1,29%,12µM*
COc1ccc(C(=O)N(CC2CCCO2)C(C(=O)NC2CCCC2)c2ccc(Cl)cc2)cc1OC (stereo unspecified),4,12µM*,5%,-4,15%,6.6µM*
COc1cc(NC(=O)Nc2ccccc2OC)c(OC)cc1NC(=O)CN1CCCCC1,-9,6.6µM*,0%,-5,-18%,-23%
CCOC(=O)c1[nH]c(C)c(C(=O)N(C)C)c1C,-13,-3%,10%,8,22%,24%
CC1CCc2sc(C(=O)OCC(=O)NCc3ccccc3)cc2C1 (stereo unspecified),-9,-12%,2%,0,-7%,4%
O=C(CSc1nnc(Cc2cc(=O)[nH]c(=O)[nH]2)n1-c1ccccc1)N1CCCc2ccccc21,3,-7%,-5%,11,-6%,-27%
ClCCNc1nc2ccc(Cl)cc2[nH]1,15,53%,-30%,19*,2%,11%
COc1cc(C(=O)Oc2c(CN3CCOCC3)cc(Cl)c3cccnc23)cc(OC)c1OC,-8,nt,?,8,-72%,?
COc1cc2ccc(C(=O)O)cc2cc1OC,nt,nt,nt,nt,5%,nt
C[C@H](NC(=O)c1[nH]cnc1C(=O)Nc1ccc(CNC(=O)OC(C)(C)C)cc1)C(=O)OC(C)(C)C,2,13µM*,0%,-3,175%,9.3µM*
CC1CCN(S(=O)(=O)c2ccc(C(=O)Nc3nnc(-c4ccncc4)o3)cc2)CC1,18,?,1%,-3,35%,?
Cc1nc2cc(-c3ccc(Cl)cc3)nn2c(NCCN(C)C)c1C,80*,?,0%,60*,?,10µM*
COc1ccccc1N1CCN(C(=O)c2coc(=O)c(Br)c2)CC1,81*,?,0%,40*,16%,-30%
